Compound activity from PubChem.
Rows were chosen to be rich in hits. Some 2.4% of all compounds tested hit in one or more screens of this group.
POLK inh: DNA polymerase kappa (human) inhibition; AID 588579; 0.53% of 400,000 active; Q9UBT6; purified Pol kappa, fluorescent DNA synthesis assay, 10 min; Potency, µM (top dose mostly 107 µM), inactives show top-dose activity, negative = inhibition, hits mostly inhibitors; note: % is set by controls: 0 for no effect and ±100 for the full control effect
Target sequence (Q9UBT6 whole entry, looked up): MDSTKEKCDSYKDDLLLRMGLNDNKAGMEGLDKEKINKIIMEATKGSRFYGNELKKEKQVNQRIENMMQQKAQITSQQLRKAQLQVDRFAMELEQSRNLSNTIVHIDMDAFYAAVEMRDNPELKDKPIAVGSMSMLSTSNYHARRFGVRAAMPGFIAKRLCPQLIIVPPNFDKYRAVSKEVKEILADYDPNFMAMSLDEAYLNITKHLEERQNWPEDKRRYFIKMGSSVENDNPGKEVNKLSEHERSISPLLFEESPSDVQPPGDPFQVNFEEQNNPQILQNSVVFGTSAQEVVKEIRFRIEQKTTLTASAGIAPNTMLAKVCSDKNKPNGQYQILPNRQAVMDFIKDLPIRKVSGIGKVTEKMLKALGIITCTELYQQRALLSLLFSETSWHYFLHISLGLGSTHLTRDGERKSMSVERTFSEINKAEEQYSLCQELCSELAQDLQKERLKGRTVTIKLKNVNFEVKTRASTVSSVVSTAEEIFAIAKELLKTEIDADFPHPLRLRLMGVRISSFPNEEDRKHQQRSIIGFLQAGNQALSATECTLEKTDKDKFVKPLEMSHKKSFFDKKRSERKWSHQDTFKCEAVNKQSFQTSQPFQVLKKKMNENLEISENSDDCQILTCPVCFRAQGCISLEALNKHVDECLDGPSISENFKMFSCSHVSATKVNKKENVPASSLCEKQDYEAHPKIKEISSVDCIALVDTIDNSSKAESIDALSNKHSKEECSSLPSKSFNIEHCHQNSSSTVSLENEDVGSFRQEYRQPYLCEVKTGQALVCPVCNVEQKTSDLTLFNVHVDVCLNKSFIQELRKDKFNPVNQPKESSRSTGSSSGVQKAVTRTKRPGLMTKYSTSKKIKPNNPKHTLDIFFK
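Activity was followed as the change in fluorescence between reads at 0 and 10 min after starting the reaction with 50 nM substrate. Beforehand, 10 nM polymerase had been preincubated with compound for 15 min at room temperature.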
Pol beta inh: blocks human DNA polymerase beta activity; Potency, µM (highest dose often 114 µM), for the others: at the top dose activity change, negative = inhibition, hits mostly inhibitors; P06746; Pol beta primer extension/strand displacement, fluorescence kinetic; 1.3% of 340,000 active; note: % is set by controls: 0 for no effect and ±100 for the full control effect
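Preincubation: enzyme (10 nM) with compound, 15 min, RT. Reaction: substrate added to 50 nM final. Reads: 0 and 10 min. Analysis: normalized, Hill fit.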
FEN1 inhibitor: inhibitors of human flap endonuclease 1; 0.35% of 390,000 active; Recombinant FEN1 flap cleavage, fluorescence, 15 min; Potency, µM (series often up to 114 µM), for the others: at the highest dose activity change, negative = inhibition, usual class: inhibitors; note: % is set by controls: 0 for no effect and ±100 for the full control effect; nearly all actives have a fitted effect of over 65% in size
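Read-out was taken twice, immediately and after 15 min, following addition of 50 nM substrate to 10 nM FEN1 that had sat with test compound for 15 min at room temperature. Curves came from a four-parameter Hill model.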
POLI inh: inhibitors of human DNA polymerase iota | Q9UNA4 | Pol iota fluorescent replication assay, 10 min | Potency, µM (top dose mostly 115 µM), inactives show top-dose activity, negative = inhibition, actives largely listed as inhibitors | 1% of 390,000 active | AID 588590
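Pol iota at 10 nM preincubated 15 min with compounds at room temperature; reaction started with fluorescent substrate, 50 nM final. Fluorescence read kinetically at 0 and 10 min; buffer-only wells as negative control.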
WRN helicase inh: WRN helicase (human) inhibition. WRN helicase unwinding, fluorescent forked duplex, kinetic. Potency, µM (series often up to 114 µM), inactives show at the top dose activity change, negative = inhibition, actives largely listed as inhibitors. 0.46% of 360,000 active; note: % is set by controls: 0 for no effect and ±100 for the full control effect; nearly all actives have a fitted effect of over 55% in size
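Screening of the MLSMR collection measured strand separation of a quenched forked DNA duplex (100 nM) by 20 nM WRN with 2 mM ATP, all final. Compounds were preincubated with enzyme 15 min at room temperature.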
POLH inh: blocks human DNA polymerase eta activity; AID 588591; Potency, µM (series often up to 114 µM), without a hit: at the top dose activity change, negative = inhibition, hits mostly inhibitors; 1.2% of 390,000 active; recombinant Pol eta, fluorescent DNA replication assay; note: % is set by controls: 0 for no effect and ±100 for the full control effect
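Fluorescent replication assay: 50 nM final substrate added after a 15 min room-temperature compound preincubation with 10 nM enzyme. Signal taken at 0 min and again at 10 min.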
An asterisk follows results filed as active; ? = inconclusive; . = no result shown; [ ] = another dose, or the depositor's remark. Calls come from the whole dose curve; as a rule, active = well fitted curve in the direction sought with a large enough effect; inconclusive = small, poorly fitted or top-dose-only effect, or another doubt; inactive = no such curve, though single readings can be large; an effect the other way counts as inactive or inconclusive. Potency is the fitted concentration of half-maximal effect.

SMILES	POLK inh	Pol beta inh	FEN1 inhibitor	POLI inh	WRN helicase inh	POLH inh
Nc1c(N2CCOCC2)cc(Cl)c2nonc12	-1%	-1%	-2%	3.5µM*	-14%	-5%
O=C(O)c1cc(NS(=O)(=O)c2ccc(NC3CCCCC3)c([N+](=O)[O-])c2)cc(C(=O)O)c1	-41%	3%	3%	-23%	-7%[11.6 µM]	45µM*
Cc1cc(C)c2c(N)c(C(=O)Nc3nccs3)sc2n1	-21%	40µM*	-19%	5%	-33%	?
CN(C)c1ccc(-c2nc(-c3cccs3)c(-c3cccs3)[nH]2)cc1	-12%	3%	-23%	-1%	.	-13%
CC(=O)OCC(NC(=O)C(C)NC(=O)OC(C)(C)C)C1OC(n2cc(F)c(=O)[nH]c2=O)C(OC(C)=O)C1OC(C)=O (configuration not stated)	-5%	.	-6%	-4%	.	.
Cc1oc2c(c1C(=O)c1ccccc1)C(=O)C(=O)c1ccccc1-2	-10%	56µM*	-7%	0.89µM*	?	20µM*
CCCCNC(=O)C1c2ccccc2Oc2ccccc21	0%	7%	-1%	17%	-4%	4%
CCS(=O)(=O)N1Cc2ccccc2CC1C(=O)N1CCN(c2ccccc2)CC1 (configuration not stated)	?	35µM*	-16%	?	?	16µM*
O=C(Nc1ccc(Cl)c([N+](=O)[O-])c1)c1ccncc1	-8%	9%	15%	0%	-28%	-17%
Cc1ccc(NC(=O)Cc2ccc(-n3c(C)nc4cccnc43)cc2)c(Cl)c1	8%	7%	-3%	-21%	.	21%
NS(=O)(=O)c1ccc(CCNC(=O)c2cc3ccccc3s2)cc1	?	45µM*	?	22µM*	2%[11.6 µM]	28µM*
Cc1cccc(C)c1Nc1nnc(SC/C(O)=C(\C#N)c2nc3ccccc3[nH]2)s1	-16%	?	-10%	-8%	-29%	18µM*
COc1cc(/C=N/n2nnnc2N)ccc1OCc1c(C)no[n+]1[O-]	-8%	-1%	-14%	14%	-3%	-4%
N#CC(=C(/N)Sc1ccccc1N)/C(C#N)=C(/N)Sc1ccccc1N	-16%[19.4 µM]	.	.	.	.	.
COc1cc(N(C)C)c(OC)cc1C=C1C=CC=C1	-15%	.	-26%	-4%	.	.
O=C(Nc1ccccc1)c1ccc(N2CCN(c3ccccc3)CC2)c(S(=O)(=O)N2CCOCC2)c1	-12%	-11%	-8%	14%	-3%	-2%
CCOc1cc(/C=C2\C(=N)N3N=C(CC)SC3=NC2=O)ccc1OCCOc1ccc(NC(C)=O)cc1	-9%[60.1 µM]	50µM*	0%	29%	-2%	-17%
COc1cccc(-c2cc(C(=O)NC3CC3)c3ccccc3n2)c1	0%	27%	-9%	37%	2%	-19%
COc1ccc(NC(=O)COc2ccccc2C(=O)Nc2ccccc2)cc1	8%	.	11%	46%	.	.
CCc1ccc([C@@H]2CC=C(C(=O)O)[C@H](c3ccc(C(C)(C)C)cc3)N2S(=O)(=O)c2ccc(C)cc2)cc1	-30%	.	?	26%	?	32µM*
Oc1ccc(N=C/C=C/c2ccc(Br)cc2)cc1-c1nc2ccccc2s1	.	13µM*	.	.	.	.
COc1ccc(-c2noc(N(c3cccc(Cl)c3)c3nc(-c4ccc(OC)c(OC)c4)no3)n2)cc1OC	-2%	2%	20%	5%	.	-11%
COC(=O)C1[C@H]2SC(C)(C)C(C(=O)OC)N2C(=O)N1Cc1ccccc1 (some centres not stated)	-11%	.	-1%	6%	.	.
CCN1CCN(c2cc(C)c3cc(NC(=O)c4ccc(OC)c(OC)c4)ccc3n2)CC1	?	8.9µM*	?	?	-30%	?
O=C(Cc1ccc(OCc2ccccn2)cc1)NO	-21%	.	-14%	55%	.	.
Cc1c(NC(=O)c2ccco2)cccc1-c1nc2cccnc2s1	-19%	-4%	6%	?	-14%[57.1 µM]	45µM*
O=C(C[n+]1cc(Br)cc2ccccc21)c1ccc(O)c(O)c1	2.8µM*	.	0%	?	.	.
CNc1ccc(Br)cc(C(=O)/C=C/c2cccc(OC)c2)c1=O	?	-24%	?	?	-34%[57.1 µM]	16µM*
CCOc1ccc(C2NC(=O)NC(c3ccccc3)=C2C(C)=O)cc1OC (configuration not stated)	-4%	8%	-5%	27%	2%	-13%
